Inconclusive results are not listed. Unmarked numbers belong to inactive results. Calls follow the shape of the dose curve; as a rule, active = well fitted cell-killing curve with a large enough effect; inconclusive = small, poorly fitted or top-dose-only effect, or effect the other way; inactive = flat fitted curve, though single readings scatter. *1 amine or outer side, *2 acyl side, *3 side chain or, on linkers, in order; H or OH if unused. Where a SMILES comes first, the peptide text is derived from it. [ ]: non-standard residue; d: D form. The star is where a group is joined. X13 = O=C(C(CC(O)CO)O[*:1])[*:2]; NMeV = CN[CH](C(=O)O)C(C)C; βNA = c1ccc2cc(N*)ccc2c1; Cbz = O=C(OCc1ccccc1)*; NMeA = CN[CH](C)C(=O)O; βAla = NCCC(=O)O
test system: SKOV3; assay: Primary qHTS to identify gynecologic anti-cancer compounds using libraries of approved drugs and bioactive compounds (AID 1345084); details: Gynecologic cancer cell panel viability, ATPlite luminescence, 48 h; series mostly up to 57.5 µM; activity change, negative = cytotoxicity: at the top concentration; also: nearly all actives have a fitted effect of over 55% in size
Outline: (§1)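 ATP-based viability (ATPlite), 1,000 cells/well, 16 h pre-incubation, 48 h compound at 37 C, 5% CO2, 15 min RT before read.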
% is scaled to controls: 0 for no effect and ±100 for the full control effect.

Compound | activity change, negative = cytotoxicity
CC(=O)c1c(C)cccc1O[C@@H]1O[C@H](CO)[C@@H](O)[C@H](O)[C@H]1O | -2.82% [at 38.5 µM]
C/C=C(\C)C(=O)OC1CC2C(CC=C3CC(OC4CC(OC)C(OC5CC(OC)C(OC6CC(OC)C(OC7CC(OC)C(OC8CC(OC)C(OC9OC(CO)C(O)C(O)C9O)C(C)O8)C(C)O7)C(C)O6)C(C)O5)C(C)O4)CCC32C)C2(O)CCC(C(C)=O)C12C (stereo not given) | -2.08% [at 6.55 µM]
COc1ccc2[nH]c(S(=O)Cc3ncc(C)c(OC)c3C)nc2c1 (stereo not given) | -2.31%
COc1cc(C)c(C(=O)OC2C(C)OC(OC3CCC(C)C4C3C=C(C)C3/C(C)=C\CC/C(C)=C/C5(C)C=C(C(=O)O)C(C)CC56OC(=O)/C(=C(\O)C34C)C6=O)C(O)C2O)c(OC)c1 (stereo not given) | -6.42% [at 11.6 µM]
COc1ccc(/C=C/C(=O)O[C@@H]2[C@@H](O[C@@H]3O[C@H](CO)[C@@H](O)[C@H](O)[C@H]3O)[C@@H](O)[C@H](O[C@H]3C4C=CO[C@@H](O[C@@H]5O[C@H](CO)[C@@H](O)[C@H](O)[C@H]5O)C4[C@@]4(CO)O[C@@H]34)O[C@H]2C)cc1 (stereo not given in full) | 1.14% [at 11.6 µM]
CC(C)C1NC(=O)C(CC2(O)c3ccccc3N3C(=O)C(Cc4ccccc4)NC32)NC1=O (stereo not given) | -4.64% [at 25.3 µM]

test system: Tov-21-G; assay: as above; details: Gynecologic cancer cell panel viability, ATPlite luminescence, 48 h; series mostly up to 57.5 µM; activity change, negative = cytotoxicity: at the top concentration
Outline: as §1

Compound | activity change, negative = cytotoxicity
NC(N)=NCCC[C@H](NC(=O)c1sccc1NS(=O)(=O)c1cccc2nsnc12)C(=O)O | 10.7%
Nc1ccc(-n2nc(C(F)(F)F)cc2C(F)(F)F)cc1 | -1.94%
C[C@H](O)C(O)(C(=O)OCc1ccccc1NC(=O)CCC(N)C(=O)O)[C@H](C)O (stereo not given in full) | 5.33% [at 25.3 µM]
CC[C@H](NC(=O)c1c(O)c(-c2ccccc2)nc2ccccc12)c1ccccc1 | 4.56%
CC/C=C/C(O)C(O)C1=C(C)C(=O)C2(O1)C(=O)NC(OC)(C(=O)c1ccccc1)C2O (stereo not given) | -10.3% [at 25.3 µM]
Fc1cccc(CN(C2=NCCN2)c2c(Cl)cccc2Cl)c1 | -2.63%
O=C(O)CCc1cccc(O)c1O[C@@H]1O[C@H](CO)[C@@H](O)[C@H](O)[C@H]1O | 12% [at 38.5 µM]
CCC(C)/C=C(C)/C=C/C1=CC2=CC(=O)C(C)(O)C(OC(C)=O)C2CO1 (stereo not given) | -10.5% [at 38.5 µM]
CC1CC(O)/C=C/C(O)/C=C\C(=O)O1 (stereo not given) | -1.52%
CC(C)CC(NC(=O)OCc1ccccc1)C(=O)NC(CC(C)C)C(=O)NC(CCC(=O)O)C(=O)Nc1ccc2ccccc2c1 (stereo not drawn) (Cbz-Leu-Leu-Glu-βNA; configuration not given here) | 0.414%
COCc1c(O)c(C(=O)O)c(C)c2c1OC(=O)c1c(C)cc(O)c(CO)c1O2 | 3.9% [at 38.5 µM]
C=C(C(=O)O)C1CC(O)C2(C)CCCC(C)(O)C2C1 (stereo not given) | 1.44%
C=C[C@H]1[C@H](O[C@@H]2O[C@H](CO)[C@@H](O)[C@H](OC(=O)/C=C/c3ccc(O)c(OC)c3)[C@H]2O)OC=C2C(=O)OCC[C@]21O | -0.663% [at 25.3 µM]
COC(=O)C1(O)C(OC(C)=O)CCC2C3(CC(c4ccoc4)OC3=O)C(C)=CCC21C(=O)OC (stereo not given) | 10.7% [at 25.3 µM]
O=C(Nc1cc(-c2ccccc2)nn1-c1ccccc1F)c1ccc([N+](=O)[O-])cc1 | 2.29%
Cc1sc(C)c(C(=O)NC2(c3ccc(C(=O)O)cc3)CC2)c1Cc1ccc(C(F)(F)F)cc1 | -2.97%
COc1cc([C@@H](O[C@@H]2O[C@H](CO)[C@@H](O)[C@H](O)[C@H]2O)[C@@H]2CO[C@H](c3ccc(O)c(OC)c3)[C@H]2CO)ccc1O | 0.381% [at 25.3 µM]
CC(C)NC(=O)c1ccc(C#Cc2ccncc2)cn1 | -11%
O=C(O)CC/C=C\C[C@H]1CO[C@@H](c2ccccc2Cl)O[C@H]1c1ccccc1O | 0.565%
CC(C)=CCc1cc(O[C@@H]2O[C@H](CO[C@@H]3OC[C@](O)(CO)[C@H]3O)[C@@H](O)[C@H](O)[C@H]2O)ccc1O | -0.13% [at 25.3 µM]

Compound | activity change, negative = cytotoxicity
CC1(C)[C@@H]2CC=C(CO[C@@H]3O[C@H](CO[C@@H]4OC[C@H](O)[C@H](O)[C@H]4O)[C@@H](O)[C@H](O)[C@H]3O)[C@H]1C2 | 4.22% [at 25.3 µM]
COc1ccc(C2C(C(=O)O)C(C(=O)O)C2c2ccc(OC)cc2O[C@@H]2O[C@H](CO)[C@@H](O)[C@H](O)[C@H]2O)c(O[C@@H]2O[C@H](CO)[C@@H](O)[C@H](O)[C@H]2O)c1 (stereo not given in full) | -6.74% [at 25.3 µM]
C=C(C)C1CCC2(C(=O)OC3OC(COC4OC(CO)C(O)C(O)C4O)C(OC4OC(C)C(O)C(O)C4O)C(O)C3O)CCC3(C(=O)O)C(CCC4C5(C)CCC(=O)C(C)(C)C5CCC43C)C12 (stereo not given) | 0.715% [at 11.6 µM]
CC1=C(CC/C(C)=C/C(=O)O)[C@@]2(C)CCCC(C)(C)C2CC1=O (stereo not given in full) | 0.404% [at 38.5 µM]
C[C@]12CCC[C@](C)(C(=O)O)C1[C@@H](O)[C@@H](O)C13CC(CCC12)C(CO)(O[C@@H]1O[C@H](CO)[C@@H](O)[C@H](O)[C@H]1O)C3 (stereo not given in full) | -0.68% [at 25.3 µM]
COc1cc(O)cc(C)c1C(=O)O[C@H]1[C@@H](O)[C@@H](n2ccc(=O)[nH]c2=O)O[C@@H]1CO | -2.01% [at 25.3 µM]
C=C1C(=O)O[C@@H]2C[C@]3(C)[C@@H](CCC(C)=O)[C@@H]3C[C@H]12 | -16.8%
C=C1CC[C@@]2(OC1)O[C@H]1CC3[C@@H]4CC=C5C[C@@H](O)C[C@@H](O[C@@H]6OC[C@H](O)[C@H](O)[C@H]6O[C@@H]6O[C@@H](C)[C@H](O)[C@@H](O)[C@H]6O)[C@]5(C)C4CC[C@]3(C)[C@H]1[C@@H]2C (stereo not given in full) | -10.2% [at 25.3 µM]
C/C=C(\C)C(=O)OCC1OC(OCC2OC(OC3(CO)OC(CO)C(O)C3O)C(O)C(O)C2O)C(O)C(O)C1O (stereo not given) | -10.1% [at 25.3 µM]
COC(=O)C1=CO[C@@H](O[C@@H]2O[C@H](CO)[C@@H](O)[C@H](O)[C@H]2O)/C(=C\CO)[C@@H]1CC(=O)OCCc1ccc(O)cc1 | 7.5% [at 25.3 µM]
CCC(C)C1NC(=O)C2CCCN2C(=O)C(CC(O)CO)OC(=O)CCNC(=O)C(C)N(C)C(=O)C(C(C)C)N(C)C1=O (stereo not given) (cyclo([X13]PI[NMeV][NMeA][βAla]); configuration not given here) | -6.72% [at 25.3 µM]
O=C(C[C@@H]1C(C(=O)O)=CO[C@@H](O[C@@H]2O[C@H](CO)[C@@H](O)[C@H](O)[C@H]2O)/C1=C\CO)OCCc1ccc(O)cc1 | 3.54% [at 25.3 µM]
COC(=O)[C@H](O)[C@H]1C(C)(C)[C@H](OC(C)=O)[C@@]2(O)C(=O)[C@]1(C)C1CC[C@]3(C)C(CC(=O)O[C@H]3c3ccoc3)[C@]13O[C@@H]32 (stereo not given in full) | -14% [at 25.3 µM]
CC(=O)c1c(C)cccc1O[C@@H]1O[C@H](CO)[C@@H](O)[C@H](O)[C@H]1O | 4.19% [at 38.5 µM]
C/C=C(\C)C(=O)OC1CC2C(CC=C3CC(OC4CC(OC)C(OC5CC(OC)C(OC6CC(OC)C(OC7CC(OC)C(OC8CC(OC)C(OC9OC(CO)C(O)C(O)C9O)C(C)O8)C(C)O7)C(C)O6)C(C)O5)C(C)O4)CCC32C)C2(O)CCC(C(C)=O)C12C (stereo not given) | 2.5% [at 6.55 µM]
COc1ccc2[nH]c(S(=O)Cc3ncc(C)c(OC)c3C)nc2c1 (stereo not given) | 4.58%
COc1cc(C)c(C(=O)OC2C(C)OC(OC3CCC(C)C4C3C=C(C)C3/C(C)=C\CC/C(C)=C/C5(C)C=C(C(=O)O)C(C)CC56OC(=O)/C(=C(\O)C34C)C6=O)C(O)C2O)c(OC)c1 (stereo not given) | 1.13% [at 11.6 µM]
COc1ccc(/C=C/C(=O)O[C@@H]2[C@@H](O[C@@H]3O[C@H](CO)[C@@H](O)[C@H](O)[C@H]3O)[C@@H](O)[C@H](O[C@H]3C4C=CO[C@@H](O[C@@H]5O[C@H](CO)[C@@H](O)[C@H](O)[C@H]5O)C4[C@@]4(CO)O[C@@H]34)O[C@H]2C)cc1 (stereo not given in full) | 4.96% [at 11.6 µM]
CC(C)C1NC(=O)C(CC2(O)c3ccccc3N3C(=O)C(Cc4ccccc4)NC32)NC1=O (stereo not given) | 7.52% [at 25.3 µM]

From PubChem BioAssay (NCATS)
